The structures appear in SMILES notation. “And” between values parts separate entries of the source, which are not always exact repeats. Identical values can stand only once. The panel holds about 83,000 compounds, 20% with a hit somewhere; the sample as a whole holds those more often.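 The test compound was applied at a single concentration to cells in 96-well plates for 48 hours, and percent growth was recorded.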 Values without a mark were called inactive. The source made the active and inactive calls. Rule for the calls: active = growth percent below 10; inactive = the rest.

This assay concerns MDA-MB-468 breast. The assay is described as follows: NCI-60 one-dose screen, 48 h (100 = growth as untreated, 0 = no growth, -100 = all killed). The settings on record: 10 µM unless noted.
As for `CC(=O)OC[C@]12CCC(C)(C)C=C1[C@H]1CC[C@@H]3[C@@]4(C)CCCNC(C)(C)[C@@H]4CC[C@@]3(C)[C@]1(C)CC2`, the growth was -6.16% (active).

As to `COc1ccc2nc(C)cc(Nc3ccc(Cl)cc3)c2c1`, the growth is 87.2%.

Take `COc1cc(-c2nc(-c3nnc(-c4ccc(F)c(Cl)c4)o3)c3ccccn23)cc(OC)c1OC`: the growth was 52.5%.

Consider `N#Cc1c(-c2ccc(F)cc2)cc(-c2c[nH]c3ccccc23)nc1-c1c[nH]c2ccccc12`, for which the growth was 99.3%.

Take `Cc1ccc2c(NCCCN(C)C)c3c(C)nn(C)c3nc2c1`: the growth is 22.1%.

Turning to `O=C1NC(=Nc2ccc(S(=O)(=O)Nc3nccs3)cc2)S/C1=C\c1coc2ccccc2c1=O`, the growth is 99.9%.

Regarding `Cc1[nH]c(C(=O)Nc2ccccc2OCc2cccc(C(=O)NCCN)c2)c(Cl)c1Cl`, the growth is 10.7%.

For the molecule `COc1ccc(Nc2nc(NCCNc3ccnc4cc(Cl)ccc34)nc(N3CCOCC3)n2)cc1`, the growth was 23.9%.

Take `CN(C)C(CNc1oc(-c2cccc3ccccc23)nc1C#N)c1ccco1` (centres undefined): the growth was 97%.

Turning to `CCCCc1c(CCC)c(=N)c2ccccc2n1C`, the growth is 74.2%.

Turning to `O=C(/C(Cl)=N/O)c1ccc(-c2ccccc2)cc1`, the growth was 104%.

Take `c1ccc(OCCC[P+](c2ccccc2)(c2ccccc2)c2ccccc2)cc1`: the growth was -7.95% (active).

In the case of `O=C1/C(=C/c2ccc(Cl)cc2)CN(C(=O)CCN2CCC(=NO)CC2)C/C1=C\c1ccc(Cl)cc1`, the growth is -65.3% (active).

For `O=C(Nc1ccccc1-c1nc2ccccc2c(=O)[nH]1)c1cc2ccccc2[nH]1`, the growth is 86.9%.

For the molecule `CCN(CC)CCCCCCCNc1c2ccc(Cl)cc2nc2ccc(OC)cc12`, the growth is -86.6% (active).

As for `CN1CCN(Cc2ccc(NC(=O)c3cncc(C#Cc4cnc(N)c5ccncc45)c3)cc2C(F)(F)F)CC1`, the growth is 35.5%.

On to `Cc1ccc(-c2cc3c(cc2O)C2CCCCC2(N2CCOCC2)O3)cc1` (centres undefined), for which the growth was 87.9%.

Regarding `C=C(C=O)[C@@H]1CC[C@]2(C)[C@H](CC=C3[C@H]4[C@@H](C)[C@H](C)CC[C@]4(C(=O)OC)CC[C@]32C)[C@@]1(C)CCC#N`, the growth was -18.1% (active).

Regarding `Oc1cccc2ccc(-c3nnc(SCc4ccc(O)c5ncccc45)o3)nc12`, the growth was 0.74% (active).

`Cc1ccc(C2CC(c3ccc(Nc4nc(NCCO)nc(NCCO)n4)cc3)=NN2c2ccc(Cl)cc2)cc1` (centres undefined): the growth is 73.2%.

Turning to `CS(=O)(=O)Nc1cc(-c2ccc3ncc(C#N)c(NCc4ccccc4O)c3c2)cnc1Cl`, the growth was -23.1% (active).

In the case of `Cc1cccc(/C=C\C(=O)c2ccccc2)c1`, the growth was 105% and 99%.

In the case of `CCN1C(=O)N(CC)C2Nn3c(s/c(=C\c4ccc([N+](=O)[O-])cc4)c3=O)=NC21` (centres undefined), the growth is 7.37% (active).

As to `O=c1[nH]n(-c2ccccc2)c(=O)cc1Cl`, the growth was 101%.

Turning to `O=c1c2cc(F)ccc2sc2c(NCCCNCCO)nc3ccc(F)cc3c12`, the growth is 39.7%.

On to `COC(=O)[C@@H]1CCCN1C(=O)[C@H]1CCCN1C(=O)[C@@H](Cc1c[nH]c2ccccc12)NC(=S)Nc1cc(C(F)(F)F)cc(C(F)(F)F)c1`, for which the growth is 29.2%.

In the case of `N=c1nc(N2CCCCC2)cc(N)n1O`, the growth is 97.1%.

Turning to `CC/C(=C(/c1ccc(Cl)cc1)c1ccc(OCCN2CCCCCC2)cc1)c1ccccc1`, the growth was 78.3%.

On to `COc1cc(C(=O)C[n+]2ccc3ccccc3c2)cc(OC)c1OC`, for which the growth was 98.3%.

As for `CCOC(=O)c1cc(C(=O)c2ccc(F)cc2F)n2ccccc12`, the growth was 102%.

With `Clc1cccc(Cl)c1/C=C/c1cc(/C=C/c2c(Cl)cccc2Cl)[nH]n1`, the growth is 12.4%.

Regarding `COc1ncc(F)c(OC)n1`, the growth was 98.7%.

`Cc1cn(-c2cc(NC(=O)c3cncc(C#Cc4c(N)ncc5ccc(F)cc45)c3)cc(C(F)(F)F)c2)cn1`: the growth is 50.8%.

`OC(c1cccc(OCc2ccccc2)c1)c1nnc(-c2ccccc2)o1` (centres undefined): the growth is 64.8%.

`O=C1c2c(c3c4cc(Br)ccc4[nH]c3c3ccc4ccccc4c23)C(=O)N1CCO`: the growth is 100%.

Consider `C[C@]12O[C@H](C[C@]1(O)CO)n1c3ccccc3c3c4c(c5c6ccccc6n2c5c31)CNC4=O`, for which the growth is -47.5% (active).

Regarding `O=C(Cn1nnc2ccccc21)Nc1ccc(-c2nc3ccccc3s2)cc1`, the growth was -23.8% (active).

In the case of `Cc1cc(NCc2cc(Nc3ccnc4cc(Cl)ccc34)ccc2F)nc(N2CCN(C)CC2)n1`, the growth was -45.9% (active).

Consider `Cn1c(O)c(N=NC(=O)c2cc(-c3ccccc3)on2)c2ccccc21`, for which the growth was 107%.

The record behind these values is PubChem BioAssay (NCI).
